# Most compounds without a hit are left out; they make up all but 19% or so of the library.
# KB-V1 cytotox = kills drug-selected multidrug resistant KB-V1 cells | Potency, µM (doses to about 46.1 µM), hits mostly cytotoxic | 400,000 tested, 3.4% active | KB-V1 MDR cells viability, CellTiter-Glo, 72 h; note: nearly all actives have a fitted effect of over 60% in size
#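 Cytotoxicity toward P-gp-expressing KB-V1 cells was determined as loss of CellTiter-Glo luminescence after 72 h at 37 degrees C. Compounds were tested in quantitative HTS format across a concentration range, with curves fitted to normalized data.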
# TDP1 cell noCPT = qHTS for Inhibitors of human tyrosyl-DNA phosphodiesterase 1 (TDP1): qHTS in cells in absence of CPT; Potency, µM (series often up to 46.2 µM), for inactives: top-dose activity change, negative = growth inhibition, actives largely listed as inhibitors; 420,000 tested, 15% active; DT40 Tdp1-/- hTDP1 cells, no CPT, ATP luminescence, 48 h; note: nearly all actives have a fitted effect of over 55% in size
#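 Growth kinetics read by CellTiter-Glo luminescence after ≥48 hr at 37 °C. Cells: DT40 Tdp1-/- stably carrying human TDP1, 400 per well, compound exposure in the absence of CPT (DMSO vehicle).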
# HT1080 IDH1KD tx = toxicity to HT-1080 IDH1 knockdown cells (counter line). HT-1080 IDH1 knockdown viability, ATP luminescence, 48 h. Potency, µM (highest dose often 46.1 µM), inactives show at the top dose activity, negative = toxicity, most hits filed as cytotoxic. 360,000 tested, 2% active. AID 686971;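 note: 0% = DMSO wells and -100% = cell-free medium wells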
#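 Assay cells: HT-1080 with IDH1 knockdown, 750 per well, RPMI/5% FBS. Exposure: 48 h at 37 °C following 2 h pre-incubation. Read: CellTiter-Glo luminescence; fitted concentration-response, curve class assigned.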
# HT1080NT lethal = kills 2HG-producing HT-1080-NT fibrosarcoma cells. HT-1080-NT fibrosarcoma viability, CellTiter-Glo ATP luminescence, 48 h. Potency, µM (highest dose often 46.1 µM), without a hit: at the top dose activity, negative = less viability, most hits filed as cytotoxic. 360,000 tested, 1.6% active;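 note: NT is the 2HG producing partner of a matched IDH1 knockdown line; 0% = DMSO-treated cells and -100% = media-only wells without cells; nearly all actives have a fitted effect of over 55% in size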
#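 Read-out is CellTiter-Glo luminescence after 10 minutes at room temperature, following 48 hours' compound treatment of HT-1080-NT cells (750 cells/well, RPMI, 5% FBS, 37 degrees C).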
# TDP1 cell CPT = DT40-hTDP1 cell growth loss with CPT | chicken DT40 Tdp1-/-;hTDP1 cells + 20 nM CPT, ATP luminescence, 48 h | Potency, µM (titrated, usually from 46.2 µM), inactives show at the top dose activity change, negative = growth inhibition, usual class: inhibitors | 420,000 tested, 12% active | AID 686979; note: nearly all actives have a fitted effect of over 55% in size
#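 Cell growth measured by CellTiter-Glo luminescence after a minimum 48 h, 37 C compound exposure with 20 nM CPT in Tdp1-knockout DT40 cells stably expressing hTDP1, seeded 400/well; qHTS titration format.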
# KB-3-1 cytotox = KB-3-1 parental cell cytotoxicity | AID 1347075 | Potency, µM (titrated, usually from 46.1 µM), usual class: cytotoxic | 400,000 tested, 1.4% active | KB-3-1 viability, CellTiter-Glo ATP luminescence, 72 h; note: nearly all actives have a fitted effect of over 60% in size
#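 Luminescent ATP read-out (CellTiter-Glo) measures survival of drug-naive KB-3-1 cells after 72 h compound exposure at 37 °C. Titration series was screened from lowest to highest concentration, with DMSO vehicle plates as background controls.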
# * hit, by the source's call; i = inactive; ? = inconclusive; · = no result given; [ ] = dose if it differs, or a comment. Calls come from the whole dose curve; as a rule, active = well fitted curve in the direction sought with a large enough effect; inconclusive = small, poorly fitted or top-dose-only effect, or another doubt; inactive = no such curve, though single readings can be large; an effect the other way counts as inactive or inconclusive. Unless noted, % is set by controls: 0 for no effect and ±100 for the full control effect; potency is the fitted concentration of half-maximal effect.
SMILES,KB-V1 cytotox,TDP1 cell noCPT,HT1080 IDH1KD tx,HT1080NT lethal,TDP1 cell CPT,KB-3-1 cytotox
COc1cc(C(=O)Nc2ccc(C)cc2)c(-n2cnnn2)cc1OC,i,-1%,0%,6%,1%,i
CC1(C)Cc2c(ccc3ccccc23)C2=C(C(=O)N3CCCC3)C(=O)C(=O)N21,i,8.2µM*,-16%,4%,8.2µM*,i
CCOC(=O)c1c(NC(=O)COc2ccccc2C#N)sc2c1CC(C)(C)NC2(C)C,?,5.8µM*,-12%,-2%,5.2µM*,?
C=CCc1cccc(/C=N/NC(=O)c2ccc3nc[nH]c3c2)c1O,i,5.8µM*,?,?,9.2µM*,?
CCOC(=O)N1CCN(C(=O)CSc2nnc(-c3cccc(OC)c3)o2)CC1,i,23µM*,7%,6%,16µM*,i
O=C(NCCCN1CCOCC1)C1CCN(S(=O)(=O)c2ccccc2)CC1,i,-1%,2%,5%,-4%,i
CC1(NC(=S)Nc2ccccc2)CCS(=O)(=O)C1 (stereo not drawn),i,-21%,10%,12%,-7%,i
Cc1cc(F)ccc1S(=O)(=O)Nc1ccccc1C(=O)N1CCCC1,i,17%,5%,8%[9.24 µM],2%,i
CCCS(=O)(=O)c1cnc(C2COc3ccccc3O2)nc1N (stereo not drawn),i,16µM*,?,-26%,?,?
Cc1ccc(-c2cn(-c3ccc(Cl)cc3)c(S(=O)(=O)CC(=O)Nc3ccccc3)n2)cc1,?,?,·,·,26µM*,i
Clc1cccc(N2CCN(c3nc4ccccc4n4cnnc34)CC2)c1,i,?,·,·,?,i
O=c1c2ccc([N+](=O)[O-])cc2ncn1CCOc1ccc(Cl)cc1,i,15µM*,2%,3%,18µM*,i
O=C(NCCn1ccc2ccccc21)c1ccc(S(=O)(=O)N2CCCCC2)cc1,i,23µM*,-12%,-16%,?,i
CCOC(=O)c1ccccc1NC1c2ccccc2C(=O)N1c1ccc(C)cn1 (stereo not drawn),i,18µM*,4%,4%,?,i
CC(=O)Oc1ccc(-c2ccc(C(=O)Nc3cccc(S(=O)(=O)N4CCOCC4)c3)cc2)cc1,?,16µM*,10µM*,?,23µM*,?
COC(=O)c1ccccc1NC(=O)c1ncoc1-c1ccco1,i,?,·,·,13µM*,i
O=C(CN(CC1CCCO1)C(=O)CNS(=O)(=O)c1ccc(F)cc1)NCc1ccc(F)cc1 (stereo not drawn),i,9%,18%,11%,11%,i
CC1CCCN(C(=O)CCNS(=O)(=O)c2ccc(Br)cc2)C1 (stereo not drawn),?,-22%,0%,1%,-24%,i
O=C(CCC(=O)N1CCSc2ccccc21)NCc1ccc(Cl)cc1,i,-20%,7%,11%,-24%,i
CC(C)[C@H](NS(=O)(=O)c1cccc(Cl)c1)C(=O)OCC(=O)N1CCN(c2ccccc2)CC1,7.3µM*,26µM*,9%,15%,23µM*,i
N/C(CN1CCCCC1)=N\S(=O)(=O)c1cc(Cl)cc(Cl)c1,?,-29%,-8%,-4%,-13%,i
Cc1ccc(-c2cc(C(=O)N3CCN(S(=O)(=O)c4ccc(Br)cc4)CC3)[nH]n2)cc1C,i,8.2µM*,·,·,9.2µM*,i
CC(=O)Nc1ccc(S(=O)(=O)NC2=C(N3CCN(c4ccc(F)cc4)CC3)C(=O)c3ccccc3C2=O)cc1,?,16µM*,?,?,10µM*,i
CCOC(=O)N1CCc2c(sc3c2c(=O)n(-c2ccc(CC)cc2)c(=O)n3Cc2cccc(OC)c2)C1,·,?,·,·,13µM*,·
O=C(NCC(c1ccco1)N1CCN(c2ccccc2)CC1)C(=O)NC1CCCC1 (stereo not drawn),i,?,17%,10%,?,i

# Screens from PubChem BioAssay.
